High-throughput results deposited in PubChem BioAssay by National Center for Advancing Translational Sciences (NCATS).
Only some compounds are listed: those with a hit (about 7.9% of all), similar ones and a draw of the others.
KB-3-1 tox: qHTS assay for MDR1-selective chemotherapeutics: Primary screen using the parental adenocarcinoma cell KB-3-1. KB-3-1 viability, CellTiter-Glo ATP luminescence, 72 h. Potency, µM (highest dose often 46.1 µM), hits mostly cytotoxic. 1.4% of 400,000 active; note: % is set by controls: 0 for no effect and ±100 for the full control effect; nearly all actives have a fitted effect of over 60% in size
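Cells are dispensed, compounds pinned in, plates held at 37 °C for 72 h, then CellTiter-Glo is added and luminescence read after 10 minutes. Cell line: parental KB-3-1 in phenol-red-free DMEM, 10% FBS.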
SW480 rereplic: A quantitative high throughput screen for small molecules that induce DNA re-replication in SW480 colon adenocarcinoma cells. SW480 DNA re-replication, Hoechst DNA content imaging, 48 h. Potency, µM (series often up to 46.1 µM), inactives show top-dose re-replication activation, actives largely listed as activators. 1.8% of 340,000 active. AID 624297, 2012; note: % of control where 0% means no effect; nearly all actives have a fitted effect of over 55% in size
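Quantitative HTS format with DMSO vehicle controls; 48 hr drug incubation at 37 C, then 40 min Hoechst staining and scanning imager measurement at 405 nm excitation.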
HT1080-NT tox: qHTS for induction of synthetic lethality in tumor cells producing 2HG: qHTS for the HT-1080-NT fibrosarcoma cell line. HT-1080-NT fibrosarcoma viability, CellTiter-Glo ATP luminescence, 48 h. Potency, µM (doses to about 46.1 µM), for the others: at the highest dose activity, negative = less viability, actives largely listed as cytotoxic. 1.6% of 360,000 active;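 note: NT is the 2HG producing partner of a matched IDH1 knockdown line; 0% = DMSO-treated cells and -100% = media-only wells without cells; nearly all actives have a fitted effect of over 55% in size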
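Compounds were tested in concentration-response format on HT-1080-NT cells for 48 hours at 37 degrees C. Cell viability came from CellTiter-Glo luminescence; curves were classified by r2, response magnitude and activity.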
KB-V1 MDR tox: qHTS assay for MDR1-selective chemotherapeutics: Primary screen using the drug-selected MDR subline cells KB-V1. KB-V1 MDR cells viability, CellTiter-Glo, 72 h. Potency, µM (series often up to 46.1 µM), hits mostly cytotoxic. 3.4% of 400,000 active; note: % is set by controls: 0 for no effect and ±100 for the full control effect; nearly all actives have a fitted effect of over 60% in size
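Potencies derive from concentration-effect curves fitted to normalized luminescence (CellTiter-Glo) of KB-V1 cells treated for 72 h at 37 degrees C in phenol-red-free DMEM containing 10% FBS.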
HT1080 IDH1KD tx: qHTS for induction of synthetic lethality in tumor cells producing 2HG: qHTS for the HT-1080-IDH1KD cell line; 2% of 360,000 active; Potency, µM (doses to about 46.1 µM), for the others: at the highest dose activity, negative = toxicity, most hits filed as cytotoxic; HT-1080 IDH1 knockdown viability, ATP luminescence, 48 h;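 note: 0% = DMSO wells and -100% = cell-free medium wells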
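CellTiter-Glo luminescence after 48 h compound exposure at 37 degrees C of IDH1-knockdown HT-1080 cells in 5% FBS RPMI. %Activity scaled between DMSO wells and cell-free media wells, with curves fitted and assigned curve classes.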
MCF10A rerep: A quantitative high throughput screen for small molecules that induce DNA re-replication in MCF 10a normal breast cells | MCF 10A DNA re-replication, Hoechst nuclear intensity, 48 h | Potency, µM (titrated, usually from 46.1 µM), without a hit: at the top dose activity, positive = re-replication, usual class: activators | 2.9% of 350,000 active; note: % of control where 0% means no effect; nearly all actives have a fitted effect of over 50% in size
An asterisk follows results filed as active; [ ] = another dose, or the depositor's remark. Calls come from the whole dose curve; as a rule, active = well fitted curve in the direction sought with a large enough effect; inconclusive = small, poorly fitted or top-dose-only effect, or another doubt; inactive = no such curve, though single readings can be large; an effect the other way counts as inactive or inconclusive. Potency is the fitted concentration of half-maximal effect.

N#Cc1c(-c2ccc(F)cc2)c2c([nH]c1=O)-c1ccccc1OC2 was read as KB-3-1 tox inactive, SW480 rereplic 6.5µM*, HT1080-NT tox 3%, KB-V1 MDR tox inactive, HT1080 IDH1KD tx 11% and MCF10A rerep 4.1µM*.
`Cc1ccc(CNC(=O)C2CCN(S(=O)(=O)c3ccc4c(c3)oc(=O)n4C)CC2)cc1` gave KB-3-1 tox inactive and KB-V1 MDR tox inactive.
Screening CCOC(=O)c1c(NC(=O)c2ccc(F)cc2)sc2c1CCC(CC)C2 (configuration not stated) returned KB-3-1 tox inconclusive and KB-V1 MDR tox inactive.
Screening Cc1nc(SCC(=O)N2CCN(c3ccccc3)CC2)c2oc3ccccc3c2n1 returned KB-3-1 tox inactive, SW480 rereplic -6%, HT1080-NT tox -20%, KB-V1 MDR tox 21µM*, HT1080 IDH1KD tx 3%[9.24 µM] and MCF10A rerep inconclusive.
COc1ccc(C(C)=O)cc1CSc1nnc(C)n1-c1ccccc1 was read as KB-3-1 tox inactive, SW480 rereplic -3%, HT1080-NT tox 0%, KB-V1 MDR tox 21µM*, HT1080 IDH1KD tx -2% and MCF10A rerep 2%.
`Cc1[nH][nH]c(=O)c1C(c1ccc(-c2ccc(F)cc2)o1)c1c(C)[nH][nH]c1=O` gave KB-3-1 tox inactive, SW480 rereplic -8%, HT1080-NT tox inconclusive, KB-V1 MDR tox inactive, HT1080 IDH1KD tx -29% and MCF10A rerep inconclusive.
COc1ccc(Nc2ncnc3onc(-c4ccc(Cl)cc4)c23)cc1Cl was read as KB-3-1 tox 10µM* and KB-V1 MDR tox inactive.
For COc1ccc(NC(=O)Cn2nnc(-c3ccccc3NS(=O)(=O)c3ccccc3)n2)cc1 the results were KB-3-1 tox 23µM*, SW480 rereplic -3%, HT1080-NT tox -19%, KB-V1 MDR tox 2.9µM*, HT1080 IDH1KD tx inconclusive and MCF10A rerep 8%.
Screening COc1ccc(/C=N/Nc2cn[nH]c(=O)c2Cl)cc1 returned KB-3-1 tox 7.3µM*, SW480 rereplic 0%, HT1080-NT tox 14%, KB-V1 MDR tox inconclusive, HT1080 IDH1KD tx 20% and MCF10A rerep inconclusive.
`CN(C)c1ccc(NC2=C(Cl)C(=O)c3ccccc3C2=O)cc1` gave KB-3-1 tox inconclusive, SW480 rereplic 2.9µM*, HT1080-NT tox 3.3µM*, KB-V1 MDR tox inactive, HT1080 IDH1KD tx 2.3µM* and MCF10A rerep 4.1µM*.
`Cc1nc2sc(-c3ccccc3)cc2c(=O)[nH]1` gave KB-3-1 tox inconclusive, SW480 rereplic inconclusive, HT1080-NT tox inconclusive, KB-V1 MDR tox 16µM*, HT1080 IDH1KD tx inconclusive and MCF10A rerep 26µM*.
Screening CCOc1ccccc1NC(=O)Nc1nnc(N(C)Cc2ccccc2)s1 returned KB-3-1 tox inactive and KB-V1 MDR tox inconclusive.
`CCCCCCc1cc2cc(-c3nnc(-c4cc(OC)c(OC)c(OC)c4)o3)c(=O)oc2cc1O` gave KB-3-1 tox inconclusive, SW480 rereplic 8.2µM*, HT1080-NT tox -2%, KB-V1 MDR tox inconclusive, HT1080 IDH1KD tx -9% and MCF10A rerep 0.52µM*.
CCc1c(C)sc(NC(=O)CCc2ccc(OC)cc2)c1C(N)=O was read as KB-3-1 tox inactive, SW480 rereplic 0%, HT1080-NT tox 2%, KB-V1 MDR tox 21µM*, HT1080 IDH1KD tx -1% and MCF10A rerep -5%.
`Cc1ccc(C(=O)N/N=C/c2ccc(-c3cccc(Cl)c3)o2)cn1` gave KB-3-1 tox inconclusive, SW480 rereplic inconclusive, HT1080-NT tox 26µM*, KB-V1 MDR tox inconclusive, HT1080 IDH1KD tx inconclusive and MCF10A rerep inconclusive.
Screening CC1CCCCC1NC(=O)/C(C#N)=C/c1ccccc1F (configuration not stated) returned KB-3-1 tox inactive, SW480 rereplic inconclusive, HT1080-NT tox inconclusive, KB-V1 MDR tox inactive, HT1080 IDH1KD tx 18µM* and MCF10A rerep 15µM*.
`CC(C)C[C@H]1CNC(=S)N1CC1CCCN1C[C@H](CC(C)C)N1C[C@H](Cc2ccc(O)cc2)N(CC2CCCCCC2)C1=S` (some centres not stated) gave KB-3-1 tox inconclusive, SW480 rereplic inconclusive, HT1080-NT tox -2%, KB-V1 MDR tox inconclusive, HT1080 IDH1KD tx -3% and MCF10A rerep 6%.
Screening CCCCOc1ccc(NC(=O)CSc2ccc(C(=O)O)cn2)cc1 returned KB-3-1 tox inactive and KB-V1 MDR tox inconclusive.
Screening CCC(=O)N1c2ccccc2CC1C(=O)NCCCN1CCN(c2cccc(Cl)c2)CC1 (configuration not stated) returned KB-3-1 tox inactive and KB-V1 MDR tox inactive.
Screening CCNC(=S)N(CCc1ccc(S(N)(=O)=O)cc1)C1CC(=O)N(c2ccccc2)C1=O (configuration not stated) returned KB-3-1 tox inconclusive, SW480 rereplic inconclusive, HT1080-NT tox -28%, KB-V1 MDR tox inactive, HT1080 IDH1KD tx inconclusive and MCF10A rerep -12%.
`O=C(Nc1c2c(nn1-c1ccc(Cl)cc1)CS(=O)(=O)C2)c1cccc(F)c1` gave KB-3-1 tox inactive and KB-V1 MDR tox inactive.
`CCCOc1ccc(C(=O)C(CN2CCCC2)c2ccccc2)cc1` (configuration not stated) gave KB-3-1 tox 23µM*, SW480 rereplic inconclusive, HT1080-NT tox 8.2µM*, KB-V1 MDR tox inconclusive, HT1080 IDH1KD tx 6.5µM* and MCF10A rerep 8.2µM*.
For Cc1ccccc1OCC(=O)Nc1ccc2nc(SCC(=O)N(C)c3ccccc3)sc2c1 the results were KB-3-1 tox inactive and KB-V1 MDR tox inconclusive.
`CC1(C)NC(=O)N(CCC(=O)Nc2ccc(C(C)(C)C)cc2)C1=O` gave KB-3-1 tox inactive, HT1080-NT tox -2%, KB-V1 MDR tox inactive and HT1080 IDH1KD tx -2%.
